Source: article PMC12820563, “FoxP3 forms a head-to-head dimer in vivo and stabilizes its multimerization on adjacent microsatellites”
In all, about 16,000 sequences were measured (“rpm ratio (pull-down/input)”: median about 0.5, highest 2% from about 5.5 on). The full list was thinned out, with the highest values kept by preference.

Biological target: T1, MBP-FoxP3dN (Mus musculus, UniProt Q99JB6 188-423)
T1 sequence: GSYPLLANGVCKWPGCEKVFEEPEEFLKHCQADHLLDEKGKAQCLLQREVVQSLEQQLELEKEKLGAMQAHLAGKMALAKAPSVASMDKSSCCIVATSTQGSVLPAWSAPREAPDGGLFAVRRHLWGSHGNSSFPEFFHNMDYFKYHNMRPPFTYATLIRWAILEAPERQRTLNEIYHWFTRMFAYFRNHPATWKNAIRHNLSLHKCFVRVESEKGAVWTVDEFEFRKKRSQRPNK
Assay: PD-seq (MBP pull-down with sequencing); 20 mM Tris-HCl pH 7.5, 100 mM NaCl, 1.5 mM MgCl2, 0.4 uM protein, 0.1 uM dsDNA library, 30 min, room temperature, amylose pull-down; high values mean tight binding
Conditions: protein: recombinant; tags: His6-MBP; chain copies: 2; dsDNA, one strand shown
Procedure, shortened: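 A fragment of mouse FoxP3 or FoxP1 without its N-terminus, carrying a His6-MBP tag and produced in E. coli, was combined at 0.4 µM with a 0.1 µM degenerate double-stranded DNA library filled in with Klenow. The mixture sat for 30 min at room temperature in Tris pH 7.5 buffer containing NaCl and MgCl2. Protein–DNA complexes were captured on amylose resin, washed three times, and the DNA was freed with proteinase K, barcoded by PCR and sequenced on Illumina. Binding is expressed as reads-per-million enrichment of pull-down over input, with replicates pooled.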

| Sequence | binding signal |
| --- | --- |
| GATGATTGTTCTCCCAGCTGATGAATTAAAGCTGTCGAGTAAACAAATTTTCCTAATCTTTCTGTTCAAGCGCCATCTAC | 0.47 RPM ratio (pull-down/input) |
| GATGATTGTTCTCCCAGCTGATGAATTAGACTTGTCGAGTAAACAAATTTTCCTAATCTTTCTGTTCAAGCGCCATCTAC | 0.529 RPM ratio (pull-down/input) |
| GATGATTGTTCTCCCAGCTGATGAATTTAGCGGATCGAGTAAACAAATTTTCCTAATCTTTCTGTTCAAGCGCCATCTAC | 0.292 RPM ratio (pull-down/input) |
| GATGATTGTTCTCCCAGCTGATGAATTGTTGTGATCGAGTAAACAAATTTTCCTAATCTTTCTGTTCAAGCGCCATCTAC | 6.31 RPM ratio (pull-down/input) |
| GATGATTGTTCTCCCAGCTGATGAATTGTGTTAGTCGAGTAAACAAATTTTCCTAATCTTTCTGTTCAAGCGCCATCTAC | 5.98 RPM ratio (pull-down/input) |
| GATGATTGTTCTCCCAGCTGATGAATTGCTTTTCTCGAGTAAACAAATTTTCCTAATCTTTCTGTTCAAGCGCCATCTAC | 1.42 RPM ratio (pull-down/input) |
| GATGATTGTTCTCCCAGCTGATGAATTCTAAGTGTCGAGTAAACAAATTTTCCTAATCTTTCTGTTCAAGCGCCATCTAC | 0.48 RPM ratio (pull-down/input) |
| GATGATTGTTCTCCCAGCTGATGAATTCTGCATCTCGAGTAAACAAATTTTCCTAATCTTTCTGTTCAAGCGCCATCTAC | 6.75 RPM ratio (pull-down/input) |
| GATGATTGTTCTCCCAGCTGATGAATTTATTACGTCGAGTAAACAAATTTTCCTAATCTTTCTGTTCAAGCGCCATCTAC | 1.22 RPM ratio (pull-down/input) |
| GATGATTGTTCTCCCAGCTGATGAATTATGCGCGTCGAGTAAACAAATTTTCCTAATCTTTCTGTTCAAGCGCCATCTAC | 3.33 RPM ratio (pull-down/input) |
| GATGATTGTTCTCCCAGCTGATGAATTCTGTAGGTCGAGTAAACAAATTTTCCTAATCTTTCTGTTCAAGCGCCATCTAC | 0.948 RPM ratio (pull-down/input) |
| GATGATTGTTCTCCCAGCTGATGAATTTGTGCGTTCGAGTAAACAAATTTTCCTAATCTTTCTGTTCAAGCGCCATCTAC | 3.7 RPM ratio (pull-down/input) |
| GATGATTGTTCTCCCAGCTGATGAATTAAAGAATTCGAGTAAACAAATTTTCCTAATCTTTCTGTTCAAGCGCCATCTAC | 0.677 RPM ratio (pull-down/input) |
| GATGATTGTTCTCCCAGCTGATGAATTGATAATCTCGAGTAAACAAATTTTCCTAATCTTTCTGTTCAAGCGCCATCTAC | 0.411 RPM ratio (pull-down/input) |
| GATGATTGTTCTCCCAGCTGATGAATTAACATAATCGAGTAAACAAATTTTCCTAATCTTTCTGTTCAAGCGCCATCTAC | 0.409 RPM ratio (pull-down/input) |
| GATGATTGTTCTCCCAGCTGATGAATTTGGCTGTTCGAGTAAACAAATTTTCCTAATCTTTCTGTTCAAGCGCCATCTAC | 1.17 RPM ratio (pull-down/input) |
| GATGATTGTTCTCCCAGCTGATGAATTTTGGCCTTCGAGTAAACAAATTTTCCTAATCTTTCTGTTCAAGCGCCATCTAC | 2.06 RPM ratio (pull-down/input) |
| GATGATTGTTCTCCCAGCTGATGAATTTAATTTGTCGAGTAAACAAATTTTCCTAATCTTTCTGTTCAAGCGCCATCTAC | 3.39 RPM ratio (pull-down/input) |

| Sequence | binding signal |
| --- | --- |
| GATGATTGTTCTCCCAGCTGATGAATTCAATAGCTCGAGTAAACAAATTTTCCTAATCTTTCTGTTCAAGCGCCATCTAC | 0.877 RPM ratio (pull-down/input) |
| GATGATTGTTCTCCCAGCTGATGAATTTCAAGTTTCGAGTAAACAAATTTTCCTAATCTTTCTGTTCAAGCGCCATCTAC | 0.283 RPM ratio (pull-down/input) |
| GATGATTGTTCTCCCAGCTGATGAATTGGTGCATTCGAGTAAACAAATTTTCCTAATCTTTCTGTTCAAGCGCCATCTAC | 6.97 RPM ratio (pull-down/input) |
| GATGATTGTTCTCCCAGCTGATGAATTGGATCGTTCGAGTAAACAAATTTTCCTAATCTTTCTGTTCAAGCGCCATCTAC | 0.402 RPM ratio (pull-down/input) |
| GATGATTGTTCTCCCAGCTGATGAATTGATGCAATCGAGTAAACAAATTTTCCTAATCTTTCTGTTCAAGCGCCATCTAC | 5.86 RPM ratio (pull-down/input) |
| GATGATTGTTCTCCCAGCTGATGAATTGCTTTGGTCGAGTAAACAAATTTTCCTAATCTTTCTGTTCAAGCGCCATCTAC | 1.08 RPM ratio (pull-down/input) |
| GATGATTGTTCTCCCAGCTGATGAATTACTCCACTCGAGTAAACAAATTTTCCTAATCTTTCTGTTCAAGCGCCATCTAC | 0.339 RPM ratio (pull-down/input) |
| GATGATTGTTCTCCCAGCTGATGAATTATTTTGCTCGAGTAAACAAATTTTCCTAATCTTTCTGTTCAAGCGCCATCTAC | 0.946 RPM ratio (pull-down/input) |
| GATGATTGTTCTCCCAGCTGATGAATTGTGCGTTTCGAGTAAACAAATTTTCCTAATCTTTCTGTTCAAGCGCCATCTAC | 5.5 RPM ratio (pull-down/input) |
| GATGATTGTTCTCCCAGCTGATGAATTGTCCTTTTCGAGTAAACAAATTTTCCTAATCTTTCTGTTCAAGCGCCATCTAC | 0.39 RPM ratio (pull-down/input) |
| GATGATTGTTCTCCCAGCTGATGAATTGATCTAATCGAGTAAACAAATTTTCCTAATCTTTCTGTTCAAGCGCCATCTAC | 0.356 RPM ratio (pull-down/input) |
| GATGATTGTTCTCCCAGCTGATGAATTGTTAAAATCGAGTAAACAAATTTTCCTAATCTTTCTGTTCAAGCGCCATCTAC | 0.291 RPM ratio (pull-down/input) |
| GATGATTGTTCTCCCAGCTGATGAATTGACGCATTCGAGTAAACAAATTTTCCTAATCTTTCTGTTCAAGCGCCATCTAC | 5.74 RPM ratio (pull-down/input) |
| GATGATTGTTCTCCCAGCTGATGAATTCTATGTGTCGAGTAAACAAATTTTCCTAATCTTTCTGTTCAAGCGCCATCTAC | 1.96 RPM ratio (pull-down/input) |
| GATGATTGTTCTCCCAGCTGATGAATTGTTGTTCTCGAGTAAACAAATTTTCCTAATCTTTCTGTTCAAGCGCCATCTAC | 7.17 RPM ratio (pull-down/input) |
| GATGATTGTTCTCCCAGCTGATGAATTCTATAGTTCGAGTAAACAAATTTTCCTAATCTTTCTGTTCAAGCGCCATCTAC | 0.74 RPM ratio (pull-down/input) |
| GATGATTGTTCTCCCAGCTGATGAATTGCTTCCCTCGAGTAAACAAATTTTCCTAATCTTTCTGTTCAAGCGCCATCTAC | 0.536 RPM ratio (pull-down/input) |
| GATGATTGTTCTCCCAGCTGATGAATTCTAATCATCGAGTAAACAAATTTTCCTAATCTTTCTGTTCAAGCGCCATCTAC | 0.567 RPM ratio (pull-down/input) |
